Compound activity deposited in PubChem by The Scripps Research Institute Molecular Screening Center.
A selection: hits, their analogues and other compounds. The true share with any hit is near 4.8%.
hcDAF-12 act = H. contortus DAF-12 activation, primary screen | activation, % at 6.8 µM | actives 1.4% (n = 370,000) | HEK293 hcDAF-12 lit1-tk-luc reporter, luminescence; 0% DMSO, 100% Δ7-dafachronic acid;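 active = activation above the mean of all tested compounds plus 3 SD, cut at about 5.5% in these data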;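 also: 100% = response to 3 µM Δ7-dafachronic acid high control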
SMARCA2 act = SMARCA2 function activation, primary screen. MG213 cells, MMTV-luciferase reporter, dexamethasone, overnight. activation, % at 9.1 µM. actives 1% (n = 370,000); in the data active = activation above about 7.8%;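 also: 0% = vehicle wells and 100% = reference activator wells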
DAX1 inh-1 = DAX1 (NR0B1) inhibition, primary screen. inhibition, % at 6.8 µM. actives 1.1% (n = 370,000). HEK293T StAR-luciferase reporter, SF-1/DAX-1 repression relief;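 active = inhibition above the mean over all tested compounds plus 3 SD, cut at about 3.6% in these data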;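 also: 0% = DAX-1 cells with DMSO and 100% = cells lacking DAX-1 with DMSO; higher inhibition means more luminescence from relief of DAX-1 repression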
DAX1 inh-2 = inhibitors of human orphan nuclear receptor DAX1 (NR0B1). P51843. HEK293 Gal4-DAX1 luciferase reporter, luminescence. inhibition, % at 6.75 µM. actives 0.99% (n = 340,000);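 active = inhibition above the mean over all tested compounds plus 3 SD, cut at about 4.2% in these data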;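 also: 0% = DAX1-transfected cells with DMSO and 100% = empty-vector control cells with DMSO; inhibition shows as a rise in luminescence from relieved DAX1 repression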
Target sequence (P51843 207-470 limits assumed): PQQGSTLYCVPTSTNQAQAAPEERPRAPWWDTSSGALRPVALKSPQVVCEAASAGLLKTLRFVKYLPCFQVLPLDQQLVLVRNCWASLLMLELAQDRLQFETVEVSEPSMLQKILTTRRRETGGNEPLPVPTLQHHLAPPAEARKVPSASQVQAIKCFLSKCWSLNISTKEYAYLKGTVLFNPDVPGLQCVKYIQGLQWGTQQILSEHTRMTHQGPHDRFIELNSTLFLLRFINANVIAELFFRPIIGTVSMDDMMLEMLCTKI
ssDAF-12 act = activates DAF-12 receptor from parasite S. stercoralis; HEK293 ssDAF-12/GRIP1 lit1-tk-luc reporter, luminescence; % of 3 µM dafachronic acid response; activation, % at 6.8 µM; actives 1% (n = 370,000); AID 652126;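 active = activation above the mean over all tested compounds plus 3 SD, cut at about 0.9% in these data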;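 also: 0% = DMSO-only wells and 100% = 3 µM delta7-dafachronic acid wells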
hgDAF12 agonist = hgDAF-12 agonism, primary luciferase screen; AID 687014; actives 1.8% (n = 370,000); activation, % at 6.8 µM; HEK293 GAL4-hgDAF12 UAS-luciferase reporter, agonist luminescence; normalized to butyrate control;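 active = activation above a cutoff set at the mean of all screened compounds plus 3 SD, cut at about 10% in these data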;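 also: 0% = DMSO wells and 100% = sodium butyrate wells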
LXR ag = counter-screen for hcDAF-12 agonists: agonists of human LXR-beta. 3,400 tested, under 10 active. HEK293 Gal4-LXR tk-luc reporter, luminescence, 24 h; normalized: DMSO 0%, positive control 100%. shares compounds with hcDAF-12 act. activation, % at 6.8 µM;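 active = mean percent activation of the reporter above a cutoff set as the average over tested compounds plus their standard deviation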
hcDAF12 conf = confirmation of H. contortus DAF-12 agonists; shares compounds with hcDAF-12 act; HEK293 hcDAF-12 lit1-tk-luc reporter, luminescence; % of Δ7-dafachronic acid response; activation, % at 6.8 µM; actives 61% (n = 3,400);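 active = mean activation across triplicate tests above the threshold derived from the earlier primary screen, cut at about 5.5% in these data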;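 also: 0% = DMSO only wells and 100% = 3 µM Δ7-dafachronic acid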
* hit, by the source's call; nt = no result shown.

SMILES | hcDAF-12 act | SMARCA2 act | DAX1 inh-1 | DAX1 inh-2 | ssDAF-12 act | hgDAF12 agonist | LXR ag | hcDAF12 conf
CCOC(=O)c1ccc(-c2ccc(/C=N/NC(=O)Cc3nnc(N)s3)o2)cc1 | 8.8* | 0 | 3.7* | 1 | 0 | 7 | 0 | 4
CCOC(=O)C(=NCC1CCCO1)NNc1cc(Cl)ccc1Cl (stereo not given) | 7.5* | 0 | 0 | 0 | -1 | 1 | 0 | 1
CSc1ccccc1NC(=O)c1cc(CC(C)C)on1 | 7.5* | 2 | 2 | 0 | 0 | 11* | 0 | 4
COc1ccc(-c2ccc(SCC(=O)NCC3CCCO3)nn2)cc1OC (stereo not given) | 1 | -1 | 0 | 0 | 0 | 1 | nt | nt
Cc1ccc(-c2c[n+](Cc3ccc(Cl)c(Cl)c3)c3n2CCC3)cc1 | -4 | -6 | -2 | -1 | -2 | -5 | nt | nt
Cc1ccsc1/C=N/NC(=O)c1ccccn1 | 10* | 2 | 3 | 0 | 0 | 10 | 1 | 3
Cn1c(CNc2ccccc2)nc2ccccc21 | 8.7* | 6 | 2 | 2 | 1.1* | 10 | 0 | 6.9*
CC1CCCN(C(=O)COC(=O)C2CCN(S(=O)(=O)c3ccc4c(c3)OCCO4)CC2)C1 (stereo not given) | 1 | -1 | -1 | 1 | -1 | 0 | nt | nt
Cc1cc(/C=C2\Cc3ccccc3C2=O)c(C)n1-c1ccccc1 | 9.0* | -4 | 1 | -1 | 1 | 8 | 0 | -1
O=c1oc(-c2cccc(Cl)c2)nc2c1cnn2-c1ccccc1 | 0 | -3 | 0 | -1 | -1 | 2 | nt | nt
c1ccc2c(c1)Nc1nccnc1S2 | 7.7* | 1 | 2 | -1 | 0 | 7 | 0 | 7.5*
CCOc1ccc(N(C(=O)c2ccc3c(c2)OCO3)C2C=CS(=O)(=O)C2)cc1 (stereo not given) | -1 | -2 | -1 | -1 | -1 | 3 | nt | nt
O=C1CCC(=O)N1c1ccc(-c2nc3ccccc3s2)cc1 | 7.3* | 2 | 3 | 3 | 0 | 4 | 2 | 9.5*
O=C(Nc1ccccc1N1CCCC1)c1cc2ccccc2o1 | 7.5* | 6 | 2 | 1 | 1.9* | 12* | 0 | 6.7*
COc1ccc(N2CCN(CCCNC(=O)Nc3ccccc3)CC2)cc1 | -2 | 8 | 0 | -1 | 0 | -1 | nt | nt
C[C@H](NS(=O)(=O)c1ccc2c(c1)OCCCO2)C(=O)N1CCN(Cc2ccccc2)CC1 | 0 | -4 | 1 | -1 | 0 | -2 | nt | nt
O=C(Nc1ccc(N2CCOCC2)cc1N1CCOCC1)c1cccs1 | 0 | 2 | -1 | 1 | -1 | -1 | nt | nt
O=C(CC(SCCO)c1ccc([N+](=O)[O-])cc1)c1ccco1 (stereo not given) | 7.1* | -1 | -1 | 0 | -2 | 0 | 0 | 1
COc1cc2ccccc2cc1C(=O)Nc1ccccc1N1CCCC1 | 4 | -2 | 0 | -1 | 0 | 0 | nt | nt
COC(=O)Cn1c(=NC(=O)c2cc(-c3cccs3)nc3ccccc23)sc2cc(S(N)(=O)=O)ccc21 | -2 | -2 | -1 | -3 | -1 | 3 | nt | nt
O=C(O)CCN1c2cccc3cccc(c23)S1(=O)=O | -2 | -2 | 0 | 1 | -1 | -1 | nt | nt
